The text below walks through data of PubChem BioAssay (NCATS).

For part of these data: Results with a measured potency or affinity are listed apart. Calls of active or inactive are those of the source. How the calls were made is not given here.

For assay [1] the following is noted: Ebola virus entry assay, green fluorescence channel.
For assay [2] the following is noted: Ebola virus entry assay, blue channel fluorescence.
For assay [3] the following is noted: Ebola virus entry assay, ratio channel.
The conditions of assay [4]: Ebola virus entry assay, reporter ratio channel; Channel type: primary.
The conditions of assay [5]: Ebola virus entry assay, blue channel (ratio component).
The conditions of assay [6]: Ebola virus entry assay, green channel fluorescence.
Assay [7] can be described thus: Immunotoxin (HA22) sensitization/mitigation study. Vehicle arm (PBS) (AID 1159510). Further: potency means the concentration at half of the fitted maximal effect. The conditions noted are these: cancer cells viability with PBS vehicle (HA22 study); series mostly up to 46.1 µM.
A short description of assay [8]: Immunotoxin (SS1P) sensitization/mitigation study. Vehicle arm (DMEM) (AID 1159513). The conditions noted are these: cell viability with vehicle (DMEM); series mostly up to 46.1 µM.
Assay [9] in a line: qHTS profiling of the MIPE4 collection as inhibitors of Plasmodium falciparum (DD2) proliferation (Rep 2) (AID 743346). The conditions noted are these: P. falciparum Dd2 in erythrocytes, SYBR Green DNA, 72 h; at 28.5 µM (top of the series). In short, it runs like this:
(§1)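 Parasite DNA was quantified by SYBR Green I fluorescence (ex 485, em 535 nm) after overnight lysis in saponin/Triton buffer at room temperature. Cultures at 0.3% parasitemia and 2.5% hematocrit were first exposed to compound for 72 h at 37 C; signals were normalised to artemisinin (0.29 uM) and vehicle wells.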
For orientation: In qHTS, concentration-response curves come from the screen itself.

A short description of assay [10]: qHTS profiling of the MIPE4 collection as inhibitors of Plasmodium falciparum (HB3) proliferation (AID 743347).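 Further: plate controls were DMSO vehicle wells for no effect and artemisinin wells for full effect.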 Conditions: P. falciparum HB3 in erythrocytes, SYBR Green DNA, 72 h; at 28.5 µM (top of the series). In short, it runs like this: as §1
Wherever efficacy is given: 0% is about no effect.

For `CC1=C(C)C(=O)C(CCCCC#CCCCC#CCO)=C(C)C1=O`, in assay [1], the efficacy is 49.4% (inactive). Besides, the compound was called inactive in [2], in assay [3], in assay [4] and in assay [5].
For orientation: AC50 means the midpoint of the concentration-response curve, whichever way the signal moves. With `Cc1cc(C)c(/C=C2\C(=O)Nc3ccccc32)[nH]1`, in [1], the efficacy is 78.6% (inactive). For the same compound, the call in [2], in [3] and in [5] was inactive. For the same compound, in assay [4], the AC50 was 35.5 µM (active).
For the compound `Nc1cc(C(F)(F)F)ccc1S`, the efficacy in assay [1] was -31.2% (inactive). Besides, the result in assay [2], in assay [3], in assay [4] and in [5] was inactive.
Regarding `O=Cc1ccccc1C=O`, the efficacy in [1] is -22.6% (inactive). For the same compound, the compound was classed as inactive in [2], in assay [3], in assay [4] and in [5].
`C[N+]1(CCC(C(N)=O)(c2ccccc2)c2ccccc2)CCCCC1`: the efficacy in [1] was 21.3% (inactive). The result in assay [2], in assay [6], in [4] and in assay [5] was inactive.
Take `CC(C)(O)C(Cl)(Cl)Cl`: in [1], the efficacy was -12.3% (inactive). Besides, the compound was called inactive in assay [2], in assay [6], in assay [4] and in [5].
As to `C[C@@H]1CN(C2CCC(C#N)(c3ccc(F)cc3)CC2)CC[C@]1(C(=O)O)c1ccccc1` (stereo partly drawn), in assay [1], the efficacy was 31.9% (inactive). For the same compound, the call in assay [2], in [6], in assay [4] and in [5] was inactive.
Consider `O=c1n(Cl)c(=O)n(Cl)c(=O)n1Cl`, for which, in assay [1], the efficacy was -11.8% (inactive). Further, the outcome in [2], in assay [6], in [4] and in assay [5] was inactive.
As for `CN1C(=O)CN=C(c2ccccc2)c2cc([N+](=O)[O-])ccc21`, in assay [1], the efficacy was 23.9% (inactive). The compound was called inactive in [2], in assay [6], in [4] and in [5].
On to `CCCCCCCCC(=O)NCc1ccc(O)c(OC)c1`, for which the efficacy in [1] is -29.4% (inactive). The compound was classed as inactive in assay [2], in assay [6], in assay [4] and in assay [5].
Turning to `CC#C[C@]1(O)CC[C@H]2[C@@H]3C[C@H](C)C4=CC(=O)CC[C@]4(C)[C@H]3CC[C@@]21C`, in assay [1], the efficacy is 83.4% (inactive). The result in [2], in [3] and in assay [5] was inactive. Further, the AC50 in assay [4] was 39.8 µM (active).
Consider `C[N+]1(C)[C@@H]2CC[C@H]1CC(OC(=O)C(CO)c1ccccc1)C2` (stereo partly drawn), for which the efficacy in assay [1] is 19.1% (inactive). Further, the compound was classed as inactive in assay [2], in assay [6], in [4] and in assay [5].
For the compound `C[C@]12CCC(=O)C=C1CC[C@@H]1[C@@H]2[C@@H](O)C[C@@]2(C)[C@H]1CC[C@]2(O)C(=O)CO`, the efficacy in [1] was 14.5% (inactive). In addition, the compound was classed as inactive in assay [2], in assay [6], in [4], in [5] and in assay [8]. The Potency in assay [7] was 0.296 µM (active).
As to `OC[C@@H](O)[C@H](O)[C@H](O)[C@@H](O)CO`, the efficacy in assay [1] was -17.3% (inactive). The compound was classed as inactive in assay [2], in assay [6], in assay [4] and in [5].
Consider `NC(=O)OCCCc1ccccc1`, for which the efficacy in assay [1] is 24.7% (inactive). Moreover, the call in assay [2], in assay [6], in assay [4] and in assay [5] was inactive.
Take `CN(C(=O)CCCOc1ccc2[nH]c(=O)ccc2c1)C1CCCCC1`: the efficacy in assay [1] was 72.6% (inactive). Also, the outcome in [2], in [3], in assay [4] and in assay [5] was inactive.
For `CCCC[N+]1(C)[C@@H]2CC(OC(=O)[C@H](CO)c3ccccc3)C[C@H]1[C@@H]1O[C@@H]12` (stereo partly drawn), the efficacy in assay [1] was -24.1% (inactive). In addition, the compound was called inactive in assay [2], in [6], in assay [4] and in assay [5].
With `NC(=O)CN1CCCC1=O`, the efficacy in assay [1] was 23.9% (inactive). Further, the compound was called inactive in assay [2], in [6], in assay [4] and in [5].
As to `COP(=S)(OC)Oc1ccc(Sc2ccc(OP(=S)(OC)OC)cc2)cc1`, in [1], the efficacy was 20.5% (inactive). Further, the call in assay [2], in [6], in assay [4] and in [5] was inactive.
As to `O=C(O)c1nn(Cc2ccc(Cl)cc2Cl)c2ccccc12`, the parasite growth, % of control (lower = inhibition) in assay [9] came out at 101%. Further, the growth, % of control in assay [10] was found to be 81.1%. Further, the efficacy in assay [1] was 44.2% (inactive). Moreover, the call in assay [2], in assay [6], in [4], in assay [5] and in assay [8] was inactive. Further, in assay [7], the Potency entry was “inactive”.
Regarding `CC(C)C(Br)C(=O)NC(N)=O` (stereo not drawn), the efficacy in assay [1] was -26.9% (inactive). For the same compound, the outcome in [2], in assay [6], in assay [4] and in assay [5] was inactive.
For `CCOC(=O)NC(O)C(Cl)(Cl)Cl` (stereo not drawn), the efficacy in [1] is 20.9% (inactive). For the same compound, the outcome in assay [2], in assay [6], in assay [4] and in assay [5] was inactive.
Turning to `NC(=O)c1ncn([C@@H]2O[C@H](CO)[C@@H](O)[C@H]2O)c1N`, in assay [1], the efficacy is -19.4% (inactive). The compound was classed as inactive in assay [2], in [6], in assay [4], in assay [5] and in assay [8]. The Potency entry in assay [7] is “inactive”.
The compound `Cc1cc(C(C)(C)C)cc(C)c1CC1=NCCN1` had a growth, % of control in assay [10] of 84.3%. Further, the efficacy in [1] was 93.8% (inactive). The AC50 in assay [2] was 14.1 µM (active); in assay [3], 12.6 µM (active); in assay [4], 12.6 µM (active).
In the case of `CC[N+](CC)(CC)CCOc1ccc(/C=C/c2ccccc2)cc1`, the efficacy in [1] is 64.2% (inactive). The result in [2], in assay [3] and in assay [5] was inactive. Besides, the AC50 in [4] is 39.8 µM (active).
With `COc1ccc(C(=O)N2CCCC2=O)cc1`, the parasite growth, % of control (lower = inhibition) in assay [9] was found to be 128%. The compound also registered a growth, % of control in assay [10] of 103%. Further, the efficacy in assay [1] is -13.7% (inactive). For the same compound, the call in assay [2], in assay [6], in [4] and in assay [5] was inactive.
As to `CNC[C@H](O)c1ccc(O)c(O)c1`, the efficacy in [1] is 27.1% (inactive). Also, the result in [2], in [3], in assay [4] and in assay [5] was inactive.
With `CCOC(=O)c1cncn1C(C)c1ccccc1` (stereo not drawn), the efficacy in assay [1] is 19.1% (inactive). Besides, the compound was called inactive in assay [2], in assay [6], in assay [4] and in assay [5].
As to `C[C@@H]1CC[C@H]2[C@@H](C)C(=O)O[C@@H]3O[C@@]4(C)CC[C@@H]1[C@]32OO4`, the efficacy in [1] is 76.3% (inactive). Also, the compound was classed as inactive in assay [2], in assay [3], in assay [4] and in [5].
On to `COP(=O)(OC)C(O)C(Cl)(Cl)Cl` (stereo not drawn), for which the efficacy in assay [1] was -51.3% (inactive). For the same compound, the outcome in assay [2], in assay [4] and in assay [5] was inactive.
For `CCN(CC)C(C)C(=O)c1ccccc1` (stereo not drawn), the efficacy in [1] was 12% (inactive). For the same compound, the compound was called inactive in assay [2], in assay [6], in assay [4] and in [5].
For `C[C@@H]1C[C@@H]([C@H](O)CC2CC(=O)NC(=O)C2)C(=O)[C@@H](C)C1`, in assay [9], the parasite growth, % of control (lower = inhibition) is 6.94%. In addition, the growth, % of control in assay [10] stood at 5.04%. The efficacy in assay [1] is -17.6% (inactive). Further, the result in assay [2], in assay [4] and in assay [5] was inactive.
As to `C=CCc1cc(OC)c(O)c(C(=O)NCCO)c1`, in assay [9], the parasite growth, % of control (lower = inhibition) worked out at 125%. In addition, in [10], the growth, % of control is 100%. In addition, the efficacy in assay [1] is -21.5% (inactive). Further, the AC50 in assay [2] is 12.6 µM (active); in [3] it was 22.4 µM (active); in assay [4] it was 22.4 µM (active).
Regarding `ClC1=C(Cl)C2(Cl)C(CBr)CC1(Cl)C2(Cl)Cl` (stereo not drawn), the efficacy in assay [1] was -23.9% (inactive). Besides, the compound was called inactive in assay [2], in assay [4] and in assay [5].
For `COC(=O)C1=CCCN(C)C1`, in [9], the parasite growth, % of control (lower = inhibition) is 47.2%. Further, the growth, % of control in assay [10] worked out at 93%. Moreover, in assay [1], the efficacy was 26.3% (inactive). In addition, the outcome in [2], in assay [6], in assay [4] and in assay [5] was inactive.
With `COCC(=O)N(c1c(C)cccc1C)C(C)C(=O)OC` (stereo not drawn), the efficacy in assay [1] is -46.6% (inactive). For the same compound, the result in assay [2], in assay [6], in assay [4] and in [5] was inactive.
Turning to `c1ccc(CNCCNCc2ccccc2)cc1`, the efficacy in assay [1] is 55.2% (inactive). Also, the result in [2], in [3] and in assay [5] was inactive. In addition, the AC50 in assay [4] is 25.1 µM (active).
For `CCC(=O)O[C@H]1CC[C@H]2[C@@H]3CCC4=CC(=O)CC[C@]4(C)[C@H]3CC[C@]12C`, the efficacy in assay [1] is -42.2% (inactive). Further, the compound was called inactive in assay [2], in assay [6] and in [4].
On to `Cc1[nH]c(=O)c(C#N)cc1-c1ccc2nccn2c1`, for which the efficacy in [1] was -27% (inactive). The result in assay [2], in assay [6], in assay [4], in assay [5] and in assay [8] was inactive. Moreover, the Potency result in [7] is “inactive”.
In the case of `CC(C)NCC(O)c1ccc(N)c(C#N)c1` (stereo not drawn), in assay [1], the efficacy was -19.3% (inactive). In addition, the result in assay [2], in [6], in assay [4] and in [5] was inactive.
Take `CN(C)[C@@H](CCOc1cccc2ccccc12)c1ccccc1`: the parasite growth, % of control (lower = inhibition) in assay [9] came out at 31.8%. Further, the efficacy in [1] is -116% (inactive). The AC50 was 7.08 µM (active) in [2], 3.16 µM (active) in assay [3] and 3.16 µM (active) in [4].
Regarding `Cc1ccc(N=CN(C)C=Nc2ccc(C)cc2C)c(C)c1`, the efficacy in assay [1] is -16% (inactive). Further, the call in assay [2], in assay [6], in assay [4] and in [5] was inactive.
In the case of `CC(=O)OCC(=O)[C@@]1(O)CC[C@H]2[C@@H]3CCC4=CC(=O)C=C[C@]4(C)[C@H]3[C@@H](O)C[C@@]21C`, the efficacy in assay [1] is -46.1% (inactive). Besides, the outcome in [2], in [3], in [4] and in [5] was inactive.
